Compounds without any hit were thinned out: in the full panel of roughly 83,000, 20% have a hit.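 For each line, cells grew in 96-well plates with the test compound present at a single concentration for 48 hours.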 Values without a mark were called inactive. Calls of active or inactive are those of the source. The calls were made as follows: active = growth percent below 10; inactive = the rest.

Among the test systems are SR leukemia; RPMI-8226 leukemia; OVCAR-8 ovarian; OVCAR-5 ovarian; OVCAR-4 ovarian; SK-OV-3 ovarian; IGROV1 ovarian; OVCAR-3 ovarian; HS 578T breast; NCI/ADR-RES ovarian.
What all share (experiment): NCI-60 one-dose screen, 48 h (100 = growth as untreated, 0 = no growth, -100 = all killed)
Settings in all cases: 10 µM

In the case of `CCOC(=O)C1=C(Nc2ccc(Br)cc2)C(=O)N(CC)C1`, the growth in the experiment with SR leukemia is 97.7%; in the experiment with RPMI-8226 leukemia, 99.7%; with OVCAR-8 ovarian, 95.7%; in the experiment on OVCAR-5 ovarian, 91%; in the experiment with OVCAR-4 ovarian, 93.7%; in the experiment with SK-OV-3 ovarian, 102%. In addition, the growth with IGROV1 ovarian was 93.1%; in the experiment on OVCAR-3 ovarian, 110%; in the experiment on HS 578T breast, 97.4%; in the experiment on NCI/ADR-RES ovarian, 93.3%.

On to `N#Cc1ccc(NC(=O)Nc2cccc(C#N)c2)cc1`, for which the growth is 72.2% in the experiment on SR leukemia; 30.9% with RPMI-8226 leukemia; 83.6% in the experiment with OVCAR-8 ovarian; 116% in the experiment on OVCAR-5 ovarian; 91.2% in the experiment with OVCAR-4 ovarian; 115% in the experiment on SK-OV-3 ovarian. Also, the growth in the experiment on IGROV1 ovarian was 78%; in the experiment on OVCAR-3 ovarian it was 105%; in the experiment on HS 578T breast, 99.1%; with NCI/ADR-RES ovarian, 90.1%.

For the molecule `CC(C)(N)COS(=O)(=O)O`, the growth is 103% with SR leukemia; 102% in the experiment with RPMI-8226 leukemia; 102% with OVCAR-8 ovarian; 107% in the experiment on OVCAR-5 ovarian; 105% in the experiment on OVCAR-4 ovarian; 96.5% in the experiment on SK-OV-3 ovarian. For the same molecule, the growth was 108% in the experiment on IGROV1 ovarian, 104% in the experiment on OVCAR-3 ovarian, 99.8% in the experiment on HS 578T breast and 114% in the experiment on NCI/ADR-RES ovarian.

As for `C/C(=N\O)C1(O)CCCCC1`, the growth in the experiment with SR leukemia was 94.3%; in the experiment with RPMI-8226 leukemia it was 100%; with OVCAR-8 ovarian, 94.1%; in the experiment on OVCAR-5 ovarian, 103%; in the experiment with OVCAR-4 ovarian, 110%; with SK-OV-3 ovarian, 98.1%. Also, the growth with IGROV1 ovarian was 97.9%; with OVCAR-3 ovarian, 94.7%; in the experiment on HS 578T breast it was 62.5%; in the experiment on NCI/ADR-RES ovarian, 110%.

`C[N+](C)(C)C(=O)c1ccccc1`: the growth with SR leukemia was 102%; in the experiment on RPMI-8226 leukemia, 111%; in the experiment with OVCAR-8 ovarian, 113%; with OVCAR-5 ovarian, 98.7%; in the experiment on OVCAR-4 ovarian it was 115%; in the experiment on SK-OV-3 ovarian it was 104%. Further, the growth with IGROV1 ovarian was 115%; with OVCAR-3 ovarian it was 113%; in the experiment with HS 578T breast, 118%; in the experiment with NCI/ADR-RES ovarian it was 113%.

Consider `O=C1C[C@H](c2ccccc2)[C@H](c2ccccc2)C1`, for which the growth in the experiment with SR leukemia is 99.2%; in the experiment on RPMI-8226 leukemia, 83.2%; with OVCAR-8 ovarian it was 109%; in the experiment with OVCAR-5 ovarian, 95.8%; in the experiment on OVCAR-4 ovarian, 105%; with SK-OV-3 ovarian it was 102%. Further, the growth in the experiment on IGROV1 ovarian was 112%; with OVCAR-3 ovarian it was 118%; in the experiment on HS 578T breast it was 112%; with NCI/ADR-RES ovarian, 106%.

For the molecule `c1ccc2c(N3CCCCC3)ncnc2c1`, the growth in the experiment with SR leukemia was 105%; in the experiment on RPMI-8226 leukemia, 66.9%; in the experiment with OVCAR-8 ovarian, 94.4%; in the experiment on OVCAR-5 ovarian it was 99.9%; in the experiment with OVCAR-4 ovarian, 96.8%; in the experiment on SK-OV-3 ovarian it was 94%. In addition, the growth with IGROV1 ovarian is 96%; with OVCAR-3 ovarian, 97.3%; with HS 578T breast, 116%; in the experiment on NCI/ADR-RES ovarian, 91%.

Regarding `Nc1ccccc1C(=O)Nc1ccc(Cl)cc1Cl`, the growth in the experiment on SR leukemia is 50%; with RPMI-8226 leukemia, 63.9%; in the experiment on OVCAR-8 ovarian, 83.1%; in the experiment on OVCAR-5 ovarian, 100%; in the experiment on OVCAR-4 ovarian, 87.5%; in the experiment on SK-OV-3 ovarian it was 99.2%. Also, the growth in the experiment with IGROV1 ovarian is 35.9%; in the experiment on OVCAR-3 ovarian, 93.7%; with HS 578T breast it was 87.4%; in the experiment on NCI/ADR-RES ovarian, 90.7%.

Regarding `CC(=Nc1ccccc1)C1=C(O)C(Cc2cccc(F)c2)NC1=O` (stereo not given), the growth was 0.385% (active) in the experiment with SR leukemia; 9.85% (active) in the experiment on RPMI-8226 leukemia; 1.8% (active) in the experiment on OVCAR-8 ovarian; 25.6% in the experiment with OVCAR-5 ovarian; 36.4% in the experiment with OVCAR-4 ovarian; 4.34% (active) with SK-OV-3 ovarian. Besides, the growth was 13.8% with IGROV1 ovarian, -36.1% (active) in the experiment with OVCAR-3 ovarian, 45.6% with HS 578T breast and 7.11% (active) in the experiment on NCI/ADR-RES ovarian.

Turning to `COS(=O)(=O)c1ccc(Br)cc1`, the growth with SR leukemia was 135%; in the experiment on RPMI-8226 leukemia it was 111%; in the experiment with OVCAR-8 ovarian, 98.6%; in the experiment on OVCAR-5 ovarian, 93.4%; in the experiment with OVCAR-4 ovarian, 107%; in the experiment with SK-OV-3 ovarian, 104%. The growth was 118% in the experiment with IGROV1 ovarian, 101% in the experiment with OVCAR-3 ovarian, 114% in the experiment on HS 578T breast and 93.7% with NCI/ADR-RES ovarian.

Consider `CN(C)Cc1cc(C(C)(C)CC(C)(C)C)ccc1O`, for which the growth is 87.7% with SR leukemia; 95.7% with RPMI-8226 leukemia; 106% with OVCAR-8 ovarian; 98.5% with OVCAR-5 ovarian; 86.5% with OVCAR-4 ovarian; 94.5% with SK-OV-3 ovarian. In addition, the growth in the experiment with IGROV1 ovarian is 85.7%; in the experiment on OVCAR-3 ovarian, 88.4%; with HS 578T breast, 106%; in the experiment on NCI/ADR-RES ovarian, 91.5%.

On to `COc1ccc(Oc2c(I)cc(CC(NC(C)=O)C(=O)O)cc2I)cc1` (stereo not given), for which the growth in the experiment on SR leukemia is 83.1%; in the experiment on RPMI-8226 leukemia, 74.3%; with OVCAR-8 ovarian it was 83.2%; in the experiment on OVCAR-5 ovarian it was 91.7%; in the experiment on OVCAR-4 ovarian, 89.4%; in the experiment on SK-OV-3 ovarian, 105%. Also, the growth with IGROV1 ovarian was 106%; in the experiment on OVCAR-3 ovarian it was 99%; in the experiment on HS 578T breast, 95.7%; in the experiment on NCI/ADR-RES ovarian it was 62.4%.

With `OCCN1CCOCC1`, the growth with SR leukemia was 104%; in the experiment with RPMI-8226 leukemia it was 107%; in the experiment with OVCAR-8 ovarian, 110%; in the experiment on OVCAR-5 ovarian, 101%; in the experiment on OVCAR-4 ovarian it was 110%; in the experiment with SK-OV-3 ovarian, 109%. The growth was 117% in the experiment with IGROV1 ovarian, 122% with OVCAR-3 ovarian, 106% in the experiment on HS 578T breast and 116% in the experiment on NCI/ADR-RES ovarian.

For `CC1CCCC(CC(N)=O)CC1` (stereo not given), the growth was 94.7% in the experiment on SR leukemia; 88.8% in the experiment on RPMI-8226 leukemia; 89% in the experiment on OVCAR-8 ovarian; 104% in the experiment with OVCAR-5 ovarian; 108% with OVCAR-4 ovarian; 107% with SK-OV-3 ovarian. The growth with IGROV1 ovarian is 114%; with OVCAR-3 ovarian, 102%; in the experiment with HS 578T breast, 107%; with NCI/ADR-RES ovarian it was 105%.

The values above are taken from PubChem BioAssay (NCI).
